NS1 function inh = influenza NS1 inhibition. 0.4% of 270,000 active. AID 2326. Potency, µM (top dose mostly 46.1 µM), without a hit: top-dose activity, positive = more growth; calls by dose curve; note: actives are rising curves; nearly all actives have a fitted effect of over 50% in size
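S. cerevisiae expressing influenza A NS1, grown in glucose, washed, then diluted 1:100 into pH 6.0 -URA galactose medium with 23 nl compound. Growth recovery read as OD600; NS1-free strain serves as control.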
RE007 growth inh = less growth of the S. pombe RE007 Vpr strain; S. pombe RE007 Vpr strain, BacTiter-Glo ATP luminescence, 24 h; Potency, µM (titrated, usually from 92.2 µM), without a hit: at the top dose activity change, negative = less growth, most hits filed as inhibitors; 0.21% of 360,000 active; AID 651644; active = well fitted falling curve with a large enough effect; inconclusive = small, poorly fitted or top-dose-only effect; inactive = no such curve, though single readings can be large or run the other way; note: % is set by controls: 0 for no effect and ±100 for the full control effect; nearly all actives have a fitted effect of over 50% in size
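Fission yeast RE007 carrying one integrated HIV-1 vpr copy, seeded at OD 0.01 in PMG+AL medium with 23 nL pinned compound. Grown 24 h at 30 degrees; viability read by BacTiter-Glo luminescence after 5 min.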
FBPA Giardia inh = inhibitors of Giardia lamblia fructose-1,6-bisphosphate aldolase. purified Giardia FBPA. Potency, µM (titrated, usually from 59.6 µM), for inactives: at the top dose activity, negative = inhibition, actives largely listed as inhibitors. 0.71% of 290,000 active; note: % is set by controls: 0 for no effect and ±100 for the full control effect; nearly all actives have a fitted effect of over 55% in size
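Giardia FBPA (40 nM reagent) was preincubated 10 min at RT with compound (up to 57.5 uM final), then substrate plus GAPDH/TPI/NAD/arsenate coupling system with diaphorase/resazurin was added; resorufin fluorescence (525/598 nm) was read after 20 min.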
LmPK inh = blocks Leishmania mexicana pyruvate kinase activity; Potency, µM (top dose mostly 57.5 µM), without a hit: at the top dose activity change, negative = inhibition, hits mostly inhibitors; 0.37% of 290,000 active; Q27686; AID 1721; purified LmPK, Kinase-Glo ATP luminescence, 1 h; note: % is set by controls: 0 for no effect and ±100 for the full control effect
Target sequence (Q27686 whole entry, looked up): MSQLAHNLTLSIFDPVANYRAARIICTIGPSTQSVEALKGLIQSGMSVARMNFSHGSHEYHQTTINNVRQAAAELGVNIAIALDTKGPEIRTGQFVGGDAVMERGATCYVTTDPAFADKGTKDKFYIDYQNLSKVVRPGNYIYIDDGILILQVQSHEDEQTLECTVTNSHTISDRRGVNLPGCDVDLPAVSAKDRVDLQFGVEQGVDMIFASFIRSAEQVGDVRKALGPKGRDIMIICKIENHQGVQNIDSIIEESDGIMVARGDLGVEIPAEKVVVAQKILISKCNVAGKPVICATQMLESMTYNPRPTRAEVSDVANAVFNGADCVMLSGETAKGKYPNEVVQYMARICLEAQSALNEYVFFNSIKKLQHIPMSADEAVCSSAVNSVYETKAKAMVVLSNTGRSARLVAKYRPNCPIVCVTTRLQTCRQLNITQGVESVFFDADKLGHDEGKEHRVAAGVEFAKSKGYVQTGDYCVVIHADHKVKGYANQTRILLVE
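Pyruvate kinase activity monitored as ATP production (luciferase luminescence). Conditions: 0.1 nM enzyme, 0.5 mM PEP, 0.1 mM ADP, 1 h, RT; normalized against uninhibited and no-enzyme wells.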
TbPYK inhibitor = inhibitors of Trypanosoma brucei pyruvate kinase. 0.12% of 410,000 active. Potency, µM (top dose mostly 76.8 µM), without a hit: at the top dose activity, negative = inhibition, hits mostly inhibitors. TbPYK enzyme, Kinase-Glo Plus ATP luminescence, 45 min. Q57TT1. AID 624173; note: % is set by controls: 0 for no effect and ±100 for the full control effect; nearly all actives have a fitted effect of over 50% in size
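Enzyme and substrate buffer are dispensed first and compound is pin-transferred. ADP at 130 uM final then starts the reaction, which runs 45 min at room temperature. Detection reagent is added for 10 min before luminescence is imaged.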
Sm TGR block = inhibitors of Schistosoma mansoni thioredoxin glutathione reductase; 3% of 360,000 active; AID 485364; purified TGR, DTNB reduction, TNB absorbance 405 nm; Q962Y6; Potency, µM (doses to about 114 µM), inactives show at the highest dose activity change, negative = inhibition, most hits filed as inhibitors; note: % is set by controls: 0 for no effect and ±100 for the full control effect; nearly all actives have a fitted effect of over 60% in size
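First, TGR (20 nM dispensed) and NADPH were mixed with compound. Second, a 15 min room-temperature incubation followed. Third, further NADPH and then DTNB were added to start the reaction. Finally, TNB absorbance was monitored kinetically.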
Starred values were filed as active, the others as inactive; ? = inconclusive; / = no result shown; [ ] = remark or other dose. An excerpt weighted towards active compounds, which were near 3.5% of everything screened. Unless noted, calls come from the whole dose curve; as a rule, active = well fitted curve in the direction sought with a large enough effect; inconclusive = small, poorly fitted or top-dose-only effect, or another doubt; inactive = no such curve, though single readings can be large; an effect the other way counts as inactive or inconclusive. Potency is the fitted concentration of half-maximal effect.

SMILES	NS1 function inh	RE007 growth inh	FBPA Giardia inh	LmPK inh	TbPYK inhibitor	Sm TGR block
O=C(CNC(=O)c1ccc(F)cc1)NCc1ccc(S(=O)(=O)N2CCOCC2)cc1	/	23%	/	/	?	89µM*
Cc1ccc(C)c(N2C(=O)N(Cc3cc(=O)n4ccccc4n3)c3ccccc3S2(=O)=O)c1	/	/	/	/	-1%	-4%
C=Cc1ccc(Cn2c(C)c(CNCCc3ccc(OCC)cc3)c(C(=O)O)c2C)cc1	/	/	/	/	0%	-13%
Cc1sc2c(c1C)c(=O)n(CCc1ccccc1)c(=O)n2Cc1cccc(F)c1	/	/	/	/	0%	2%
O=C1C(Nc2ccccc2)=C(N2CCCCC2)C(=O)c2ccccc21	-3%	?	?	-9%	-15%	8.9µM*
CCS(=O)(=O)N1CCC(C(=O)NCc2ccco2)CC1	-13%	2%	2%	10%	1%	0%
CCOC(=O)CNC(=O)N1[C@H](c2cccs2)[C@@H](C)C(=O)[C@@H](C)[C@@H]1c1cccs1	/	/	/	/	0%	-15%
Cc1cc(Br)ccc1NC(=O)CNC(=O)Cn1ncc(Cl)c(Cl)c1=O	1%	-6%	-4%	0%	6%	1.4µM*
Cc1oc(-c2cccs2)nc1CS(=O)CC(=O)NC1CCCCCC1 (stereo not given)	?	-5%	-4%	6%	-12%	18µM*
COC(=O)c1scc(-c2ccc(C)cc2)c1S(=O)(=O)N1CCN(c2ccccc2F)CC1	/	/	/	/	1%	-3%
CC(=O)NC(c1ccco1)c1cc(Cl)c2ccccc2c1O (stereo not given)	/	/	/	/	2%	63µM*
CC(=O)Nc1ccc(-c2nnc3n(Cc4ccc(C)cc4)c(=O)c4ccccc4n23)cc1	/	/	/	/	1%	0%
O=C(CSc1nnc(C2CC2)n1-c1ccccc1)NCc1ccco1	0%	24%	2%	8%	-6%	?
O=C(NC(=S)NCc1ccccc1)c1ccccc1	6%	-27%	0%	-4%	-3%	/
Cn1c(SCC(=O)c2ccc(O)c(O)c2)nnc1-c1ccccc1	2%	5%	?	2%	-8%	?
CC(Cl)C(=O)NC(=O)NC12CC3CC(CC(C3)C1)C2 (stereo not given)	-18%	45%	-2%	7%	-6%	-15%
Cn1c(=NC(=O)c2ccco2)sc2ccccc21	-43%	-12%	-11%	?	-4%	/
COc1ccc(CCN(C)Cc2c(O)ccc3ccccc23)cc1OC	2%	-20%	-8%	1%	0%	1.4µM*
COc1ccc(CNC(=O)C2CCN(S(=O)(=O)Cc3ccccc3)CC2)cc1	/	/	/	/	0%	-25%
Cc1ccc(-n2nc3c(n2)/C(=N/O)CC/C3=N\O)cc1	0%	?	-1%	14µM*	-14%	9%
COc1cc(CC2COC(c3ccc(O)c(OC)c3)C2COC(C)=O)ccc1O (stereo not given)	3%	-1%	-6%	0%	6%	40µM*
Cc1ccccc1-c1nc(CS(=O)CC(=O)NCc2ccccc2)c(C)o1 (stereo not given)	-7%	8%	8%	-3%	0%	22µM*
O=C(/C=N/O)NCCCN1CCCCCC1	3%	-5%	?	2%	4%	?
Nc1ccc(-c2nc3ccc(N)cc3o2)cc1	-10%	-22%	-9%	-17%	-24%	5%
CC1CCc2c(c3ccccc3n2C(=O)CCl)C1 (stereo not given)	-41%	-21%	?	7%	-16%	8.9µM*
SMILES	NS1 function inh	RE007 growth inh	FBPA Giardia inh	LmPK inh	TbPYK inhibitor	Sm TGR block
ClCc1ncc(-c2ccc(Cl)cc2)o1	/	-10%	0%	-3%	-1%	25µM*
Cc1cc(C)c(C(=O)O)c(Cl)n1	/	5%	?	4%	1%	40µM*
CCCC(=O)C1=C(O)C(C(=O)OC)C(C)(C)CC1=NCc1ccccc1 (stereo not given)	10%	5%	11%	0%	-15%	100µM*
CCOC(=O)/C(=N/Nc1ccccc1)N1CCCc2ccccc21	17%	-9%	-27%	-8%	-5%	7%
Cc1cc(C)cc(NC(=O)Cn2c(=O)n(CCC(C)C)c(=O)c3cccnc32)c1	/	/	/	/	2%	10%
CC(C)(C)C(=O)NCCc1nc2ccccc2n1CCCCOc1ccc(Cl)cc1	/	/	/	/	-12%	8%
O=C1C2C3C=CC(C3=C3CCCCC3)C2C(=O)N1Cc1ccccc1 (stereo not given)	-15%	?	9%	1%	4%	18µM*
O=C(NCc1cccnc1)/C(=C\c1ccc(-c2ccc(Br)cc2)o1)S(=O)(=O)c1ccccc1	3%	0%	7%	3%	-1%	50µM*
O=C(/C=C/c1ccco1)NCc1ccc(F)cc1	/	-7%	-1%	10%	?	3.2µM*
Cc1cc(=O)[nH]c2nnc(SCc3cccc(F)c3)n12	/	/	/	/	-8%	10%
Cc1cc(Nc2c(C)n(C)n(-c3ccccc3)c2=O)n2c(nc3cc(F)c(F)cc32)c1C#N	-2%	-5%	-23%	-3%	-16%	8.9µM*
Cc1[nH]c2ccccc2c1Cc1nnc(SCC(=O)NCc2ccco2)o1	-9%	10%	-4%	2%	-9%	16µM*
CCn1ccnc1C(O)c1ccc(N(C)C)cc1 (stereo not given)	1%	14%	-10%	8%	7%	10µM*
COC(=O)[C@H]1C[C@H]2CC[C@H](O)C[C@H]2N1Cc1c(F)cccc1Cl	/	/	-6%	/	/	/
Cc1cc(C)c2[nH]c(=O)c(C(c3nnnn3CC3CCCO3)N3CCCC(C)C3)cc2c1 (stereo not given)	-21%	8%	-28%	-2%	-4%	13µM*
COc1ccc(N=Nc2nc3cc(Br)c(Br)cc3n2C)c(OC)c1	?	15%	?	22%	-12%	45µM*
COc1cccc(/C=C/c2nc(S(=O)(=O)c3ccccc3)c(N(C)C)o2)c1	-2%	1%	-3%	1%	23%	?
CCc1ccc(NC(=O)COCc2cc(-c3ccc(F)cc3)on2)cc1	/	/	/	/	6%	2%
N#CC1=C(N)Oc2n[nH]c(-c3cccs3)c2C1c1ccco1 (stereo not given)	?	-14%	?	8%	-18%	32µM*
O=c1ccn(-c2cccc(C(F)(F)F)c2)nc1-c1ccn(-c2ccccc2)n1	5%	0%	32µM*	1%	-2%	0%
O=C(/C=C/c1ccc(Cl)c(Cl)c1)NCc1ccco1	-37%	0%	1%	0%	-1%	-7%

Bioassay records deposited in PubChem by National Center for Advancing Translational Sciences (NCATS).
